Consider eight compounds from PubChem BioAssay (NCI).

Among the test systems are HCT-15 colon; HT29 colon; SNB-75 CNS; SNB-19 CNS; U251 CNS; PC-3 prostate; SK-MEL-5 melanoma; UACC-62 melanoma; LOX IMVI melanoma; SK-MEL-28 melanoma; SK-MEL-2 melanoma; EKVX NSCLC; SN12C renal; UO-31 renal; TK-10 renal; ACHN renal; CAKI-1 renal; A498 renal; CCRF-CEM leukemia; MOLT-4 leukemia.
Common to all, as to test: NCI-60 one-dose screen, 48 h (100 = growth as untreated, 0 = no growth, -100 = all killed)
Holding throughout (conditions): 10 µM unless noted

About 83,000 compounds went through this panel and 20% of them were active in at least one assay; those are over-represented in the sample as a whole.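 Method: cells in 96-well plates; compound added at one concentration; 48 h incubation; percent growth measured; values under 10 scored active.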 A number with no mark means an inactive call. Active and inactive are the calls of the source.

For the compound `O=C(CCCCCCN1CC(=O)N2[C@H](c3cc(Br)cs3)c3[nH]c4ccccc4c3C[C@H]2C1=O)NO`, the growth in the test on HCT-15 colon is 96.9%; with HT29 colon, 50.7%; in the test with SNB-75 CNS, 26.2%; in the test on SNB-19 CNS, 41.1%; in the test with U251 CNS it was 33.3%; in the test on PC-3 prostate, 46.9%. In addition, the growth was 27% in the test on SK-MEL-5 melanoma; 12% in the test on UACC-62 melanoma; 8.65% (active) with LOX IMVI melanoma; 27.7% in the test with SK-MEL-28 melanoma; 50% with SK-MEL-2 melanoma; 75.4% in the test with EKVX NSCLC. In addition, the growth in the test on SN12C renal was 53.7%; with UO-31 renal, 39.6%; with TK-10 renal it was 32%; with ACHN renal it was 47.8%; in the test with CAKI-1 renal, 43.7%; in the test on A498 renal, 58.6%. The results for the growth in the test with CCRF-CEM leukemia and with MOLT-4 leukemia were 23.9% and 9.39% (active), respectively.

Take `O=C(NCCCCNC(=O)OCc1ccc2c(Cl)cc(Cl)c(O)c2n1)OCc1ccc2c(Cl)cc(Cl)c(O)c2n1`: the growth with HCT-15 colon is 13%; with HT29 colon, 103%; in the test on SNB-75 CNS, 24.6%; with SNB-19 CNS it was 62.7%; in the test on U251 CNS, 9.05% (active); with PC-3 prostate, 18.8%. Further, the growth in the test on SK-MEL-5 melanoma is -46.4% (active); in the test on UACC-62 melanoma, 36.7%; with LOX IMVI melanoma it was 14.4%; in the test on SK-MEL-28 melanoma it was 50.6%; in the test on SK-MEL-2 melanoma it was 29.6%; in the test on EKVX NSCLC, 91.3%. Also, the growth was 28.1% in the test with SN12C renal; 37.2% in the test on UO-31 renal; 61.3% in the test with TK-10 renal; 26.2% in the test on ACHN renal; 13.1% in the test with CAKI-1 renal; -1.85% (active) with A498 renal. Moreover, the growth was 18.3% in the test with CCRF-CEM leukemia and 22.6% with MOLT-4 leukemia.

As for `CCCc1cc(NC)nc(S(=O)(=O)CC)n1`, the growth with HCT-15 colon is 104%; in the test on HT29 colon, 107%; in the test with SNB-75 CNS, 88.6%; with SNB-19 CNS, 102%; with U251 CNS, 107%; in the test with PC-3 prostate it was 109%. Besides, the growth in the test on SK-MEL-5 melanoma is 104%; with UACC-62 melanoma, 93.8%; in the test with LOX IMVI melanoma it was 103%; in the test on SK-MEL-28 melanoma it was 106%; in the test with SK-MEL-2 melanoma it was 115%; with EKVX NSCLC, 104%. In addition, the growth with SN12C renal is 99.1%; in the test on UO-31 renal it was 91.8%; with TK-10 renal it was 110%; in the test with ACHN renal, 107%; with CAKI-1 renal, 98.1%; in the test with A498 renal it was 113%. Further, the growth in the test with CCRF-CEM leukemia and in the test with MOLT-4 leukemia was 107% throughout.

On to `CN(CCOc1ccc(C#N)cc1)CCOc1ccc(C#N)cc1`, for which the growth with HCT-15 colon was 85.8%; in the test with HT29 colon it was 88.7%; with SNB-75 CNS, 83.4%; with SNB-19 CNS, 44.5%; in the test on U251 CNS, 78%; with PC-3 prostate it was 71.7%. Moreover, the growth was 6.74% (active) in the test on SK-MEL-5 melanoma; 73.4% with UACC-62 melanoma; 84.9% with LOX IMVI melanoma; 94.9% in the test on SK-MEL-28 melanoma; 66.9% in the test with SK-MEL-2 melanoma; 80.3% with EKVX NSCLC. The growth with SN12C renal is 81.6%; with UO-31 renal, 63%; in the test on TK-10 renal, 94.3%; with ACHN renal it was 83.6%; in the test on CAKI-1 renal it was 99.7%; with A498 renal it was 12.7%. Besides, the growth is -84.4% (active) in the test with CCRF-CEM leukemia and 94.4% in the test on MOLT-4 leukemia.

Take `Cc1ccc(-c2nc(/C=C3/C(=O)Nc4ccccc43)c3ccccn23)cc1`: the growth was 26.5% in the test on HCT-15 colon; 42.3% in the test on HT29 colon; 88.9% in the test with SNB-75 CNS; 99.6% in the test on SNB-19 CNS; 85.2% with U251 CNS; 78.3% with PC-3 prostate. The growth is 82.9% in the test on SK-MEL-5 melanoma; 84.5% with UACC-62 melanoma; 77.1% with LOX IMVI melanoma; 133% with SK-MEL-28 melanoma; 39.3% in the test on SK-MEL-2 melanoma; 80.1% in the test with EKVX NSCLC. The growth is 82.6% in the test with SN12C renal; 54.3% in the test on UO-31 renal; 88.9% in the test with TK-10 renal; 16.6% with ACHN renal; 48.8% with CAKI-1 renal; 104% in the test on A498 renal. Further, the growth in the test on CCRF-CEM leukemia was 84.3%; in the test with MOLT-4 leukemia it was 72.2%.

As for `CCN(C(=O)N1CCN(c2cc3c(cc2F)c(=O)c(C(=O)O)cn3C2CC2)CC1)c1nc(-c2ccc(Cl)cc2)cs1`, the growth in the test with HCT-15 colon is 10.2%; in the test on HT29 colon it was 5.63% (active); in the test on SNB-75 CNS, 28.9%; with SNB-19 CNS, 15.6%; in the test on U251 CNS, 15.1%; with PC-3 prostate, 10.1%. For the same compound, the growth is -28.2% (active) in the test with SK-MEL-5 melanoma; -26.7% (active) in the test on UACC-62 melanoma; 5.32% (active) in the test on LOX IMVI melanoma; 40% with SK-MEL-28 melanoma; 9.44% (active) in the test on SK-MEL-2 melanoma; 16.9% in the test with EKVX NSCLC. For the same compound, the growth in the test on SN12C renal is 3.28% (active); with UO-31 renal, 5.03% (active); in the test on TK-10 renal, 28.4%; with ACHN renal, -12.2% (active); in the test on CAKI-1 renal, 6.12% (active); in the test on A498 renal, 3.1% (active). Moreover, the growth with CCRF-CEM leukemia was 20.7%; in the test on MOLT-4 leukemia it was 5.81% (active).

With `O=C(O)CCCN1C(=O)/C(=C/C(Cl)=C/c2ccccc2)SC1=S`, the growth was -54.3% (active) with HCT-15 colon; 7.49% (active) in the test with HT29 colon; 35.9% with SNB-75 CNS; 37.4% in the test with SNB-19 CNS; 21% in the test on U251 CNS; 36.5% with PC-3 prostate. For the same compound, the growth in the test with SK-MEL-5 melanoma is 38.4%; in the test with UACC-62 melanoma, 10.1%; in the test with LOX IMVI melanoma it was -55.5% (active); with SK-MEL-28 melanoma, 7.4% (active); with SK-MEL-2 melanoma, 59.3%; in the test on EKVX NSCLC, 40.2%. The growth with SN12C renal was -6.97% (active); in the test with UO-31 renal, -46% (active); in the test with TK-10 renal it was 30.3%; in the test on ACHN renal, -93.1% (active); in the test with CAKI-1 renal, 24.2%; with A498 renal it was 87.5%. Also, the growth in the test on CCRF-CEM leukemia was 2.55% (active); in the test with MOLT-4 leukemia, 9.65% (active).

As to `CCOC(=O)C1=C(NC)OCC1=O`, the growth is 111% in the test with HCT-15 colon; 99.6% in the test on HT29 colon; 99.1% with SNB-75 CNS; 109% in the test on SNB-19 CNS; 96.5% in the test on U251 CNS; 85.7% in the test on PC-3 prostate. The growth was 93.4% with SK-MEL-5 melanoma; 103% in the test on UACC-62 melanoma; 101% with LOX IMVI melanoma; 110% in the test on SK-MEL-28 melanoma; 116% in the test on SK-MEL-2 melanoma; 99.3% in the test with EKVX NSCLC. In addition, the growth with SN12C renal was 103%; in the test on UO-31 renal it was 88.3%; in the test with TK-10 renal, 99.4%; with ACHN renal, 110%; in the test with CAKI-1 renal, 100%; with A498 renal, 86.1%. The growth was 101% in the test with CCRF-CEM leukemia and 97.3% in the test on MOLT-4 leukemia.
